Screening data as filed in PubChem.
An excerpt weighted towards active compounds, which were near 3.5% of everything screened.
GPR151 ag: activators of human GPR151, primary screen, cell-based, PathHunter beta-arrestin, luminescence; G-protein coupled receptor 151 (Homo sapiens), Q8TDV0; activation, % at 11.2 µM; PathHunter beta-arrestin GPR151 cells; 650,000 compounds, 1% hits; in the data active means activation above about 4.9%;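 further: 0% = median of compound wells and 100% = cells with positive control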
FBW7 act: FBW7 E3 ligase activators, primary screen, biochemical, AlphaScreen, human; F-box/WD repeat-containing protein 7 (Homo sapiens), Q969H0; AlphaScreen FBW7–phospho-cyclin E peptide binding, activator screen; normalized activity (activation), % at 26.1 µM; 650,000 compounds, 0.13% hits; AID 1259310, 2017; in the data active means normalized activity above about 1.9%;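 further: purified mutant Fbw7 with reduced substrate affinity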
MITF inh: MITF inhibitors, primary screen, biochemical, AlphaScreen, human; Microphthalmia-associated transcription factor (Homo sapiens), O75030; AlphaScreen MITF homodimerization, bead proximity signal; inhibition, % at 2.6 µM; 650,000 compounds, 0.91% hits; in the data active means inhibition above about 50%;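 further: 0% = vehicle wells with protein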
TEAD-YAP block: TEAD-YAP interaction inhibition, primary screen, TEAD-YAP interaction inhibitor project, luminescence, HEK-TIYL cells; TEAD-Gal4/YAP UAS-luciferase luminescence; inhibition, % at 9.12 µM; 640,000 compounds, 1.4% hits; AID 1259422, 2018; in the data active means inhibition above about 32%;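 further: 0% = median of test compound wells and 100% = reference inhibitor wells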
GPR151 confirm: GPR151 activators, triplicate retest, confirmation, cell-based, PathHunter beta-arrestin, luminescence; shares compounds with GPR151 ag; 6,700 tested, under 10 active; AID 1508609, 2020; GPR151 PathHunter beta-arrestin cells, 90 min; % of EA-reagent control over plate median; activation, % at 11.2 µM;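 active means mean percent activation across replicates above the confirmation screen cutoff of 4.91%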
GPR119 ag: GPR119 activators in beta-arrestin cells, counter-screen for GPR151 activator project, cell-based, PathHunter beta-arrestin, luminescence, triplicate | shares compounds with GPR151 ag | 90 min; 0 = compound-well median, 100 = enzyme-acceptor control | activation, % at 11.2 µM | 6,700 compounds, 0.3% hits | AID 1508611, 2020;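 active means mean percent activation in the counterscreen above 29.09%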;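 further: counterscreen on off-target GPR119 to flag nonselective hits from the GPR151 activator screen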
Target sequence (Q8TDV5 whole entry, looked up): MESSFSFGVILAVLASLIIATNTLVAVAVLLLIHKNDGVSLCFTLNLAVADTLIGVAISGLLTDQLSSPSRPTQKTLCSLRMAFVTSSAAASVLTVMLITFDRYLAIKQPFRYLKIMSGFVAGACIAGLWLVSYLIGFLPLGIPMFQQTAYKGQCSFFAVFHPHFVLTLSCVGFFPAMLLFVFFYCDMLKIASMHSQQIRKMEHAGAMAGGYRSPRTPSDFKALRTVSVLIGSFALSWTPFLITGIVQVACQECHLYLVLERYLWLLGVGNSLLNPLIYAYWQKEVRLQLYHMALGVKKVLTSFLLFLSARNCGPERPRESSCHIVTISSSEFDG
Starred values were filed as active, the others as inactive; · = no result shown; ! = not active in a repeat.

SMILES	GPR151 ag	FBW7 act	MITF inh	TEAD-YAP block	GPR151 confirm	GPR119 ag
COc1ccc(CN2CCN(C3CCN(Cc4ccccc4)CC3)CC2)cc1OCc1ccccc1	-1	0	29	4	·	·
Cc1cc(NCc2nc3ccccc3[nH]2)nc(-c2ccc(C(=O)NC3CC3)cc2)n1	5.1*	0	10	-11	0	2
CN(C)S(=O)(=O)c1ccc(Br)c2nsnc12	3	0	4	7	·	·
COC(=O)C1=C(C)NC(=O)C1(NC(=O)c1ccc(OC)c(OC)c1)C(F)(F)F (centres undefined)	13*	0	-9	0	0	-5
Fc1cccc(Oc2ncnc3c2cnn3-c2cccc(Cl)c2)c1	-1	0	-8	-3	·	·
COc1ccc(C2C(C#N)=C(N)Oc3n[nH]c(C)c32)c2ccccc12 (centres undefined)	5.5*	0	-11	-3	0	-7
CCc1sc(C(=O)NCc2ccccc2OC)cc1C	5.5*	0	-4	1	0	14
CCSC1=C(C#N)C(c2ccc(O)cc2)CC(=O)N1 (centres undefined)	6.2*	0	-1	-4	0	1
COc1cc(CN2CCN(Cc3cccc(OC)c3OC)CC2)cc(OC)c1	0	-1	27	2	·	·
O=C(NC(NCCC12CC3CC(CC(C3)C1)C2)(C(F)(F)F)C(F)(F)F)c1ccco1	0	0	-10	-19	·	·
COc1cccc(C2c3[nH]c4ccccc4c3CCN2C(=O)Cc2cccnc2)c1OC (centres undefined)	1	0	2	1	·	·
Nc1cc2c(cc1C(=O)c1cccc(Br)c1)OCCO2	5.4*	0	-2	5	0	3
COc1ccc(/C=C2\CC/C(=C\C=N\N(C)C)C2=O)cc1OC	0	0	7	7	·	·
CCCCN(CCCC)c1nc(C)cc(=O)[nH]1	5.1*!	0	-5	5	0	-1
CC(=O)N=c1nc(-c2ccccc2)n(-c2ccccc2)s1	6.9*	0	-11	-16	-1	-10
COCCNc1ccc2ncc(-c3cccc(C(C)=O)c3)n2n1	3	0	-5	7	·	·
Cc1ccc2c(nc3s/c(=C/c4ccccc4Br)c(=O)n32)c1C	-2	0	10	-1	·	·
COc1ccc(CCNc2nc(-c3ccc(N4CCOCC4)nc3)nc3c2ncn3-c2ccsc2)cc1	1	0	-1	-1	·	·
CC(=O)Nc1cccc(N=Cc2cc(Cl)cc(Cl)c2O)c1	5.7*	0	-4	-6	1	9
COCC(C)NC(=O)C1CC(Cc2cccc(OC)c2)=NO1 (centres undefined)	0	0	16	-20	·	·
COC(=O)c1cc(-c2ccc(C)cc2)c2c(=O)[nH]c(=O)n(C)c2n1	-1	0	1	-20	·	·
COc1ccc(C2C(C(=O)N3CCN(C)CC3)c3ccccc3C(=O)N2Cc2ccc(F)cc2)cc1 (centres undefined)	0	0	-12	3	·	·
CS(=O)(=O)NCC1CCC(C(=O)NC2CCN(Cc3ccccc3)CC2)CC1 (centres undefined)	5.6*	0	8	3	1	11
COc1cc2[nH]c(=S)nc(NCC(OC)OC)c2cc1OC	5.5*	0	25	2	0	0
c1cncc(-c2nc(NCCCn3ccnc3)cc(-c3ccncc3)n2)c1	-1	-1	13	13	·	·
SMILES	GPR151 ag	FBW7 act	MITF inh	TEAD-YAP block	GPR151 confirm	GPR119 ag
c1ccc(C(c2ccccc2)c2noc(C3CCNCC3)n2)cc1	6.9*	0	8	-5	-1	-5
Cc1ccc(S(=O)(=O)N2CC(O)CC2C(=O)O)cc1C (centres undefined)	2	0	3	2	·	·
CN(C(=O)c1cccc(S(=O)(=O)N2CCCCC2)c1)c1ccccc1	-2	0	2	-9	·	·
CN(C1(C)CCS(=O)(=O)C1)S(=O)(=O)c1cccs1 (centres undefined)	1	0	11	-3	·	·
O=C(c1ccc(-n2cnnn2)cc1)N1CCCc2ccccc21	5.0*	0	-10	0	0	-8
COc1ccc(CCS(=O)(=O)Nc2ccc3c(c2)N(C(=O)C2CCCO2)CC3)cc1 (centres undefined)	5.8*	0	25	4	-1	-16
COc1ccc(CC2(CCC(=O)NCC3CCOCC3)CCC(=O)N2)c2ccccc12 (centres undefined)	0	0	8	6	·	·
CN(C)N1C(=O)CC(NNc2ccccc2)C1=O (centres undefined)	-1	0	-1	8	·	·
COCCn1c2c(c(=O)[nH]c1=O)C(c1ccc(Cl)cc1)C1=C(N2)c2ccccc2C1=O (centres undefined)	0	0	14	-3	·	·
CCOC(=O)CSc1nc(N)c2c3c(sc2n1)CCCC3	13*	1	-3	-8	-1	0
COc1cccc(/C=C/C(=O)c2c(C)cc(C)[nH]c2=O)c1O	0	0	2	1	·	·
Cc1ccc(-c2nc3cc(NC(=O)c4cc(Br)ccc4Cl)ccc3o2)cc1Br	6.1*	0	0	7	0	9
CCc1ccccc1N(CC(=O)Nc1ccccc1Cl)S(C)(=O)=O	14*	0	-5	4	-1	1
Cc1sc(NC(=O)CCOc2ccccc2)c(C#N)c1C	6.9*	0	-5	6	-1	4
CCOC(=O)C1CCN(Cc2ccc(OC)cc2OC)CC1	2	0	24	6	·	·
O=C(COc1ccc2ccccc2c1)NNC(=O)C12CC3CC(CC(C3)C1)C2	1	0	-11	3	·	·
O=C(CNC12CC3CC(CC(C3)C1)C2)Nc1ccccc1I	-1	0	11	6	·	·
COc1cc(OC)cc(-c2cc(N)n(S(=O)(=O)c3ccc(F)cc3)n2)c1	-1	0	-2	14	·	·
Cc1cc2c(c(=O)[nH]1)C(=O)O/C2=C/c1ccc(F)cc1	-2	0	-2	-14	·	·
COc1ccc(C)cc1N(CC(=O)NCCC(C)C)C(=O)c1snc(C(N)=O)c1N	11*	0	-23	-2	1	5
CCOC(=O)c1ccc(-n2c(C)nc(=O)c(-c3ccccc3)c2C)cc1	7.8*	0	-3	-3	0	12
COc1ccc(C2=NN(C(=O)c3cc(OC)c(OC)c(OC)c3)C(c3ccc(OC)c(OC)c3)C2)cc1OC (centres undefined)	2	0	2	21	·	·
CCOc1ccc(NCC(=O)N/N=C/c2ccccc2O)cc1	5.4*	0	10	5	1	-16
